The values that follow come from PubChem BioAssay (NCI).

Holding throughout (experiment): NCI-60 one-dose screen, 48 h (100 = growth as untreated, 0 = no growth, -100 = all killed)
What all share (conditions): 10 µM

Assay [1] concerns SK-MEL-2 melanoma.
Assay [2] deals with EKVX NSCLC.
For assay [3], the system named is SN12C renal.
The subject of assay [4] is UO-31 renal.
Assay [5] relates to TK-10 renal.
The test system of assay [6] is ACHN renal.
Assay [7] relates to CAKI-1 renal.
Assay [8] concerns CCRF-CEM leukemia.
Assay [9] has as its system MOLT-4 leukemia.

About 83,000 compounds went through this panel and 20% of them were active in at least one assay; those are over-represented in the sample as a whole.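 Method: cells in 96-well plates; compound added at one concentration; 48 h incubation; percent growth measured; values under 10 scored active.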 Unmarked numbers belong to inactive results. The source made the active and inactive calls.

As for `COc1ccc(-c2nn(-c3cccc(Cl)c3)cc2-c2cc(-c3ccccc3)nc(N)n2)cc1`, the growth was 83.6% in assay [1]; 58.2% in assay [2]; 35.8% in assay [3]; 60.8% in [4]; 86% in assay [5]; 71.1% in assay [6]. Besides, the growth in assay [7] is 29.2%; in assay [8] it was 41.1%; in assay [9], 6.55% (active).

As for `CCc1ccc(C2=NN(c3ccc(S(C)(=O)=O)cc3)C(=O)CC2)cc1`, the growth in [1] is 36.9%; in assay [2], 60.4%; in assay [3], 31.4%; in [4] it was 33.3%; in assay [5] it was 71.1%; in assay [6] it was 46%. Moreover, the growth in assay [7] was 16.7%; in assay [8], 15.6%; in assay [9] it was 15.3%.

Regarding `O=C(Nc1cc([N+](=O)[O-])c2[nH]c(=O)c3ccccc3c2c1)C(F)(F)F`, the growth is 106% in assay [1]; 67.1% in [2]; 76.8% in assay [3]; 54.5% in assay [4]; 84% in [5]; 58.6% in assay [6]. For the same compound, the growth in assay [7] is 89.1%; in assay [8], 72.8%; in assay [9] it was 55.2%.

On to `COc1ccc(-c2nn(-c3cccc(Cl)c3)cc2-c2c(C#N)c(=O)n3[nH]c(-c4ccccc4)nc3c2C#N)cc1`, for which the growth in [1] is 88.6%; in assay [2] it was 35.9%; in [3], 104%; in assay [4], 82.5%; in assay [5], 123%; in assay [6], 101%. The growth in [7] is 62.9%; in assay [9], 61.6%.

`Cc1c2cnccc2c(C)c2c1c1cc(O)ccc1n2C(C)C`: the growth was -14.4% (active) in [1]; 9.67% (active) in [2]; -6.79% (active) in [3]; -3.92% (active) in assay [4]; 56.2% in [5]; -1.61% (active) in assay [6]. Further, the growth in assay [7] is 15.6%; in assay [9] it was -4.53% (active).

With `Nc1nc(-c2cccnc2)nc2c1sc(=S)n2-c1ccccc1`, the growth is 101% in [1]; 101% in assay [2]; 98.6% in assay [3]; 97.2% in assay [4]; 93.5% in assay [5]; 107% in [6]. Further, the growth is 98.7% in assay [7] and 96.9% in assay [9].

With `COc1cc(C(=O)/C(C)=C/c2c[nH]c3ccccc23)cc(OC)c1OC`, the growth in [1] is 28.7%; in assay [2], 33.5%; in assay [3], 26.3%; in assay [4] it was 48.8%; in assay [5], 62.3%; in [6], 28.1%. The growth in [7] was 34.1%; in assay [9] it was 17.5%.

In the case of `Nc1ccc(-c2cccs2)cc1NC(=O)c1ccc(CCCC(=O)Nc2ccc(C3CC3N)cc2)cc1` (configuration not stated), the growth in assay [1] was 69.6%; in assay [2], 73.9%; in assay [3] it was 80.3%; in [4], 75.8%; in assay [5], 55.6%; in assay [6], 83.5%. Also, the growth in assay [7] is 88.7%; in assay [9], 47%.

In the case of `N#Cc1c(-c2ccc(Cl)cc2)cc(-c2cc(O)ccc2O)nc1N`, the growth is 31.2% in [1]; 42.9% in [2]; -2.03% (active) in assay [3]; 59% in assay [4]; 79.6% in [5]; 8.35% (active) in [6]. Also, the figures for the growth in [7] and in assay [9] were 82.8% and 11.3%, respectively.

On to `Nc1ccccc1NC(=O)c1ccc(CCCC(=O)Nc2ccc(C3CC3N)cc2)cc1` (configuration not stated), for which the growth in assay [1] was -4.46% (active); in [2], 53.5%; in assay [3], 43.8%; in assay [4], 62.8%; in assay [5] it was 8.6% (active); in assay [6], 52%. Further, the growth in assay [7] is 96.2%; in [9], 22.6%.

Regarding `COc1ccc(/C=C/c2nnc(/C=C/c3ccc(OC)c(OC)c3)o2)cc1OC`, the growth in assay [1] was 20.3%; in assay [2] it was 36.9%; in assay [3], 22.1%; in [4], 37.4%; in [5], 45.5%; in assay [6], 45.4%. For the same compound, the growth in assay [7] is 51.4%; in assay [9], 20.3%.

Take `O=c1cn[nH]c2ccc(Br)cc12`: the growth in assay [1] is 103%; in assay [2], 108%; in assay [3], 105%; in assay [4], 78.9%; in assay [5] it was 95.4%; in [6], 103%. Besides, the growth is 113% in assay [7], 96.1% in assay [8] and 86.5% in assay [9].

On to `O=C1c2ccccc2-c2c1c1cccnc1c(=O)n2C[C@H](O)CO`, for which the growth is 101% in assay [1]; 79.3% in assay [2]; 35.6% in assay [3]; 49.9% in assay [4]; 84.7% in assay [5]; 27.6% in assay [6]. In addition, the growth in assay [7] is 65.5%; in [9] it was 9.69% (active).

On to `COc1ccc(-c2nn(-c3cccc(Cl)c3)cc2-c2cc(-c3ccccc3)[nH]c(=O)c2C#N)cc1`, for which the growth was 56.7% in assay [1]; 57.2% in assay [2]; 67.7% in [3]; 24.7% in assay [4]; -12.8% (active) in assay [5]; 11% in assay [6]. The results for the growth in assay [7], in assay [8] and in assay [9] were 40.8%, 91.7% and 79.6%, respectively.
